According to PubChem BioAssay (NCI):
This is part of a sample that, as a whole, favours compounds with a hit. Of some 79,000 tested, about 15% had one in any assay. Active and inactive are the calls of the source. Cut-off read from the data, not from the text of the source: active = growth inhibition above about 70%; inactive = the rest.

How the values were obtained:
[1] = NCI Yeast Anticancer Drug Screen. Data for the rad52 strain (AID 147);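 note: 0% = growth of vehicle-treated control cultures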; conditions: S. cerevisiae rad52 mutant growth inhibition, active compounds read high
Procedure, shortened: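 Measured: yeast growth inhibition. System: strain with a defined DNA damage repair alteration. Reference: vehicle-treated control cultures.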

[2] = NCI Yeast Anticancer Drug Screen. Data for the wt1 strain (AID 149);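 note: 0% = growth of vehicle-treated wt1 cultures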; conditions: S. cerevisiae wt1 strain (SPY 50644) growth inhibition, active compounds read high
Procedure, shortened: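 Growth inhibition read against vehicle controls after compound exposure of the wt1 yeast strain.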

[3] = NCI Yeast Anticancer Drug Screen. Data for the rad50EPP+ strain (AID 151);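 note: 0% = growth of vehicle-treated control cultures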; conditions: S. cerevisiae rad50 mutant strain, active compounds read high
Procedure, shortened: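 One strain with a rad50 alteration (rad50EPP+) was compound-treated, its growth then compared to that of vehicle controls.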

[4] = NCI Yeast Anticancer Drug Screen. Data for the mgt1 strain (AID 153); conditions: S. cerevisiae mgt1 mutant growth inhibition, active compounds read high
Procedure, shortened: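 After exposure of the mgt1 yeast mutant to compound, growth was measured and reported as inhibition compared with vehicle controls.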

[5] = NCI Yeast Anticancer Drug Screen. Data for the rad50 strain (AID 155);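 note: 0% = growth of vehicle-only cultures of the same strain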; conditions: S. cerevisiae rad50 strain growth inhibition, active compounds read high
Procedure, shortened: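 Readout: growth inhibition relative to vehicle-treated cultures. Compound exposure was carried out in a genetically defined yeast strain deficient in DNA damage repair.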

[6] = NCI Yeast Anticancer Drug Screen. Data for the mec2-1 strain (AID 157); conditions: S. cerevisiae mec2-1 strain, active compounds read high
Procedure, shortened: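 Test agents were screened against the mec2-1 yeast strain, with defined DNA repair or cell cycle alteration. Growth was scored as inhibition against vehicle-only controls.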

[7] = NCI Yeast Anticancer Drug Screen. Data for the rad14 strain (AID 159);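 note: 0% = growth of vehicle-treated control cultures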; conditions: S. cerevisiae rad14 strain growth inhibition, active compounds read high
Procedure, shortened: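 Growth inhibition vs vehicle controls; genetically altered yeast strain (DNA damage repair defect) treated with test compounds.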

[8] = NCI Yeast Anticancer Drug Screen. Data for the sgs1 mgt1 strain (AID 161);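 note: 0% = growth of cultures given vehicle only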; conditions: S. cerevisiae sgs1 mgt1 strain, active compounds read high
Procedure, shortened: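 Genetically altered yeast, compound exposure, growth inhibition relative to vehicle.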

[9] = NCI Yeast Anticancer Drug Screen. Data for the CLN2oe strain (AID 163);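 note: 0% = growth of vehicle-only control cultures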; conditions: S. cerevisiae CLN2oe strain, active compounds read high
Procedure, shortened: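 Here, growth inhibition in a cell-cycle-altered yeast strain after compound exposure was quantified against vehicle control growth.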

[10] = NCI Yeast Anticancer Drug Screen. Data for the cln2 rad14 strain (AID 165);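 note: 0% = growth equal to vehicle treated cultures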; conditions: S. cerevisiae cln2 rad14 strain, active compounds read high
Procedure, shortened: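 Growth of compound-exposed yeast (cln2 rad14 genotype) measured and expressed as inhibition relative to vehicle.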

[11] = NCI Yeast Anticancer Drug Screen. Data for the bub3 strain (AID 167); conditions: S. cerevisiae bub3 mutant strain, active compounds read high
Procedure, shortened: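 Readout: yeast growth inhibition, expressed relative to vehicle-only wells. The test organism is a mutant strain from a panel with lesions in DNA repair or checkpoint genes.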

[12] = NCI Yeast Anticancer Drug Screen. Data for the wt2 strain (AID 169);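 note: 0% = growth of vehicle-treated yeast cultures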; conditions: S. cerevisiae wt2 strain growth inhibition, active compounds read high
Procedure, shortened: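 Genetically defined yeast strains from a DNA-repair/cell-cycle panel were used. Compound-exposed yeast growth was measured, and the inhibition was calculated relative to vehicle treatment.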

[13] = NCI Yeast Anticancer Drug Screen. Data for the mlh1 strain (AID 171);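 note: 0% = growth of vehicle-treated control cultures of the same strain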; conditions: S. cerevisiae mlh1 strain growth inhibition, active compounds read high
Procedure, shortened: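 Here the genetically defined yeast mutant is grown with each compound, and the extent to which its growth falls below that of vehicle-exposed cells is reported.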

[14] = NCI Yeast Anticancer Drug Screen. Data for the sgs1 strain (AID 173);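 note: 0% = growth of vehicle-only control cultures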; conditions: S. cerevisiae sgs1 mutant, active compounds read high
Procedure, shortened: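 Relative growth inhibition, referenced to vehicle, was determined in a yeast strain with a defined alteration affecting DNA damage repair or cell cycle control after compound exposure.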

[15] = NCI Yeast Anticancer Drug Screen. Data for the mlh1 rad18 strain (AID 175); conditions: S. cerevisiae mlh1 rad18 strain growth inhibition, active compounds read high
Procedure, shortened: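 In this whole-cell yeast screen, a strain with altered DNA damage repair is challenged with compound, and its growth is measured against matched vehicle-treated controls.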

[16] = NCI Yeast Anticancer Drug Screen. Data for the rad18 strain (AID 177); conditions: S. cerevisiae rad18 mutant growth inhibition, active compounds read high
Procedure, shortened: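 Screen uses a yeast strain with a defined lesion in DNA damage repair; compound effect is read as loss of growth compared to untreated vehicle cultures.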

[17] = at 5.0 µM (retest, dose inferred, filed as 0.5)
[18] = at 50.0 µM (retest, dose inferred, filed as 5.0)

Measured: growth inhibition

O=C(N=Nc1cc(Cl)ccc1Cl)NNc1cc(Cl)ccc1Cl
active: [5]; [18] 76% | [5]; at 50.0 µM 74.4% | [6]; [18] 79% | [6]; at 50.0 µM 78.1% | [8]; [18] 73% | [10]; [18] 82% | [10]; at 50.0 µM 71.8% | [11]; [18] 81% | [15]; [18] 86%
inactive: [1]; at 1.2 µM -2% | [1]; at 3.7 µM -4% | [1]; at 11.0 µM -3% | [1]; at 33.0 µM -2% | [1]; at 100.0 µM 2% | [2]; at 1.2 µM -2% | [2]; at 3.7 µM 0% | [2]; at 11.0 µM -1% | [2]; at 33.0 µM 0% | [2]; at 100.0 µM 4% | [3]; at 1.2 µM -1% | [3]; at 3.7 µM -3% | [3]; at 11.0 µM -1% | [3]; at 33.0 µM -3% | [3]; at 100.0 µM 4% | [4]; at 1.2 µM -3% | [4]; at 3.7 µM -4% | [4]; at 11.0 µM 17% | [4]; at 33.0 µM -12% | [4]; at 100.0 µM 2% | [5]; at 1.2 µM -2% | [5]; at 3.7 µM -2% | [5]; [17] -2% | [5]; at 11.0 µM -23% | [5]; at 33.0 µM -1% | [5]; at 100.0 µM 3% | [6]; at 1.2 µM -1% | [6]; at 3.7 µM 0% | [6]; [17] 19% | [6]; at 11.0 µM 3% | [6]; at 33.0 µM -1% | [6]; at 100.0 µM 4% | [7]; at 1.2 µM -3% | [7]; at 3.7 µM -4% | [7]; at 11.0 µM -5% | [7]; at 33.0 µM 2% | [7]; at 100.0 µM 3% | [8]; [17] 3% | [8]; at 50.0 µM 66.5% | [9]; at 1.2 µM 0% | [9]; at 3.7 µM -7% | [9]; at 11.0 µM 0% | [9]; at 33.0 µM 0% | [9]; at 100.0 µM 9% | [10]; [17] 39% | [11]; at 1.2 µM -1% | [11]; at 3.7 µM 2% | [11]; [17] -30% | [11]; at 11.0 µM 3% | [11]; at 33.0 µM -7% | [11]; at 50.0 µM 60.1% | [11]; at 100.0 µM -6% | [12]; at 1.2 µM -1% | [12]; at 3.7 µM -3% | [12]; at 11.0 µM -2% | [12]; at 33.0 µM -1% | [12]; at 100.0 µM 2% | [13]; at 1.2 µM -1% | [13]; at 3.7 µM -5% | [13]; at 11.0 µM -3% | [13]; at 33.0 µM -1% | [13]; at 100.0 µM 1% | [14]; at 1.2 µM -2% | [14]; at 3.7 µM -1% | [14]; at 11.0 µM -1% | [14]; at 33.0 µM -1% | [14]; at 100.0 µM 1% | [15]; [17] 5% | [15]; at 50.0 µM 68.9% | [16]; at 1.2 µM -4% | [16]; at 3.7 µM -3% | [16]; at 11.0 µM -6% | [16]; at 33.0 µM -21% | [16]; at 100.0 µM 3%

COC(=O)CSSCc1ccc([N+](=O)[O-])cc1
active: [1]; at 33.0 µM 75% | [1]; at 100.0 µM 98% | [2]; at 100.0 µM 83% | [3]; at 11.0 µM 70% | [3]; at 33.0 µM 93% | [3]; at 100.0 µM 98% | [4]; at 100.0 µM 98% | [5]; at 33.0 µM 85% | [5]; [18] 97% | [5]; at 50.0 µM 97.3% | [5]; at 100.0 µM 97% | [6]; [18] 96% | [6]; at 50.0 µM 96% | [6]; at 100.0 µM 97% | [7]; at 100.0 µM 98% | [8]; [18] 97% | [8]; at 50.0 µM 94.7% | [9]; at 100.0 µM 95% | [10]; [18] 89% | [10]; at 50.0 µM 93.6% | [11]; at 33.0 µM 71% | [11]; [18] 98% | [11]; at 50.0 µM 96% | [11]; at 100.0 µM 97% | [12]; at 100.0 µM 98% | [13]; at 100.0 µM 99% | [14]; at 33.0 µM 87% | [14]; at 100.0 µM 99% | [15]; [18] 98% | [15]; at 50.0 µM 94.4% | [16]; at 33.0 µM 83% | [16]; at 100.0 µM 97%
inactive: [1]; at 1.2 µM 3% | [1]; at 3.7 µM 19% | [1]; at 11.0 µM 40% | [2]; at 1.2 µM -1% | [2]; at 3.7 µM -2% | [2]; at 11.0 µM 3% | [2]; at 33.0 µM 24% | [3]; at 1.2 µM -2% | [3]; at 3.7 µM 13% | [4]; at 1.2 µM -1% | [4]; at 3.7 µM 1% | [4]; at 11.0 µM 16% | [4]; at 33.0 µM 44% | [5]; at 1.2 µM 4% | [5]; at 3.7 µM 20% | [5]; [17] 15% | [5]; at 11.0 µM 47% | [6]; at 1.2 µM -2% | [6]; at 3.7 µM 2% | [6]; [17] -8% | [6]; at 11.0 µM 14% | [6]; at 33.0 µM 37% | [7]; at 1.2 µM 0% | [7]; at 3.7 µM 8% | [7]; at 11.0 µM 20% | [7]; at 33.0 µM 48% | [8]; [17] 38% | [9]; at 1.2 µM -1% | [9]; at 3.7 µM -6% | [9]; at 11.0 µM 7% | [9]; at 33.0 µM 43% | [10]; [17] -10% | [11]; at 1.2 µM 1% | [11]; at 3.7 µM 5% | [11]; [17] 43% | [11]; at 11.0 µM 24% | [12]; at 1.2 µM 1% | [12]; at 3.7 µM -3% | [12]; at 11.0 µM 22% | [12]; at 33.0 µM 34% | [13]; at 1.2 µM -4% | [13]; at 3.7 µM 9% | [13]; at 11.0 µM 31% | [13]; at 33.0 µM 67% | [14]; at 1.2 µM -20% | [14]; at 3.7 µM -24% | [14]; at 11.0 µM 33% | [15]; [17] 69% | [16]; at 1.2 µM -2% | [16]; at 3.7 µM 19% | [16]; at 11.0 µM 48%
